Test systems include T-47D breast; BT-549 breast; MDA-MB-435 melanoma; SW-620 colon; MCF7 breast; HCT-116 colon; KM12 colon; HCC-2998 colon.
Holding throughout (test): NCI-60 one-dose screen, 48 h (100 = growth as untreated, 0 = no growth, -100 = all killed)
Common to all, as to settings: 10 µM unless noted

This is part of a sample that, as a whole, favours compounds with a hit. Of some 83,000 tested, about 20% had one in any assay.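 Values shown are percent growth following 48 h exposure of cells in 96-well plates to a single concentration of compound; below 10 was considered active.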 Unmarked numbers belong to inactive results. Calls of active or inactive are those of the source.

For the molecule `Oc1c(Cl)cc(Oc2cc(Cl)c(O)c(CN3CCOCC3)c2)cc1CN1CCOCC1`, the growth in the assay on T-47D breast is 69.7%; with BT-549 breast, 96.5%; in the assay with MDA-MB-435 melanoma it was 101%; with SW-620 colon, 98.3%; in the assay on MCF7 breast it was 94.4%; with HCT-116 colon, 87%. In addition, the growth in the assay with KM12 colon was 102%.

With `Cn1c(=O)c2[nH]c(=S)n(Cc3ccccc3)c2n(C)c1=O`, the growth with T-47D breast was 98.8%; in the assay with BT-549 breast it was 106%; with MDA-MB-435 melanoma, 119%; in the assay on SW-620 colon, 100%; with MCF7 breast it was 101%; in the assay with HCT-116 colon, 98.2%. The growth with KM12 colon was 109%.

`O=C(CSc1ncc(-c2ccccc2)n1-c1ccccc1)Nc1ccc(-c2nc3ccccc3s2)cc1`: the growth in the assay with T-47D breast is 56.3%; in the assay on BT-549 breast, 103%; in the assay on MDA-MB-435 melanoma, 55.9%; with SW-620 colon it was 64.4%; in the assay on MCF7 breast, 31.2%; with HCT-116 colon, 42.1%. In addition, the growth in the assay on KM12 colon was 51.1%.

Take `O=C(Nc1ccccc1OC(=O)c1ccccc1)c1ccccc1`: the growth is 67% in the assay on T-47D breast; 72.7% in the assay with BT-549 breast; 104% with MDA-MB-435 melanoma; 23.6% in the assay on SW-620 colon; 27.2% with MCF7 breast; 9.26% (active) in the assay with HCT-116 colon. In the assay with KM12 colon, the growth is 25.7%.

As to `COc1ccc2cc(C3=CC(=O)CCC3)ccc2c1`, the growth is 59.6% in the assay with T-47D breast; 97.1% in the assay with BT-549 breast; 93% with MDA-MB-435 melanoma; 117% in the assay with SW-620 colon; 110% with MCF7 breast; 92.5% in the assay on HCT-116 colon. In addition, the growth in the assay with KM12 colon is 109%.

For `COc1cc(/C=C2\CN(S(=O)(=O)c3ccc(C)cc3)C/C(=C\c3cc(CN4CCOCC4)c(O)c(OC)c3)C2=O)cc(CN2CCOCC2)c1O`, the growth is 63.9% in the assay with T-47D breast; -21.8% (active) with BT-549 breast; -19.7% (active) in the assay on MDA-MB-435 melanoma; 10.6% in the assay on MCF7 breast; -83.3% (active) in the assay with HCT-116 colon; -89.3% (active) in the assay on HCC-2998 colon. In addition, the growth in the assay with KM12 colon is -74.4% (active).

In the case of `O=C1Nc2ccc(Cl)cc2/C1=C/c1cccs1`, the growth was 16.9% in the assay on T-47D breast; 95.4% with BT-549 breast; 105% in the assay with MDA-MB-435 melanoma; 44.6% with MCF7 breast; 99.2% in the assay on HCT-116 colon; 77.6% with HCC-2998 colon. In addition, the growth with KM12 colon is 86.8%.

Consider `O=C(Nc1ccc2c(c1)C(=O)c1ccccc1-2)c1ccccc1`, for which the growth in the assay with T-47D breast was 73.2%; in the assay on BT-549 breast, 104%; in the assay with MDA-MB-435 melanoma it was 101%; in the assay on SW-620 colon it was 55.4%; in the assay with MCF7 breast, 48%; in the assay with HCT-116 colon it was -20.7% (active). Besides, the growth with KM12 colon is 87.3%.

Turning to `ICCC(c1ccccc1)(c1ccccc1)c1ccccc1`, the growth in the assay on T-47D breast was 39.2%; in the assay with BT-549 breast it was 54.6%; in the assay with MDA-MB-435 melanoma, 35.9%; in the assay on SW-620 colon, 80.7%; in the assay on MCF7 breast it was 35.1%; in the assay on HCT-116 colon it was 33.2%. The growth with KM12 colon is 57.7%.

On to `O=C1C=CC(=O)N1c1ccccc1N1C(=O)C=CC1=O`, for which the growth was 102% in the assay with T-47D breast; 104% with BT-549 breast; 122% in the assay on MDA-MB-435 melanoma; 57.9% in the assay on SW-620 colon; 97.1% in the assay on MCF7 breast; 105% in the assay on HCT-116 colon. Besides, the growth in the assay on KM12 colon was 117%.

With `CC(NC(=O)Oc1cccc2ccccc12)c1ccccc1` (stereo not given), the growth with T-47D breast is 92.7%; in the assay with BT-549 breast, 106%; in the assay with MDA-MB-435 melanoma, 102%; in the assay on SW-620 colon, 98.6%; in the assay on MCF7 breast, 87.8%; with HCT-116 colon, 105%. Further, in the assay with KM12 colon, the growth is 99.8%.

Regarding `CCOC(=O)/C=C1/SC(=Nc2ccc(C#N)cc2)N(Cc2ccco2)C1=O`, the growth with T-47D breast was 12.1%; in the assay on BT-549 breast, 44.8%; with MDA-MB-435 melanoma, 50.5%; in the assay on MCF7 breast it was 12.6%; in the assay with HCT-116 colon, -61.6% (active); in the assay with HCC-2998 colon it was 64.7%. In addition, the growth in the assay with KM12 colon is 60.9%.

`Cc1ccccc1NC(=O)NC(CC(N)=O)c1ccc2c(c1)nc(-c1cccc(Oc3ccc(C(C)(C)C)cc3)c1)n2CCCN1CCCCC1C` (stereo not given): the growth with T-47D breast is 47.4%; in the assay with BT-549 breast it was 93.7%; in the assay with MDA-MB-435 melanoma, -53.7% (active); in the assay on SW-620 colon, -62.2% (active); with MCF7 breast, -76.3% (active); with HCT-116 colon, -73.7% (active). The growth in the assay with KM12 colon was -35.3% (active).

`CCOC(=O)/C(=C/CC/C(C)=C/CC/C(C)=C/CCc1ccoc1)CC(=O)N1CCCCC1`: the growth with T-47D breast is 27.7%; in the assay on BT-549 breast, 88%; with MDA-MB-435 melanoma it was 34.1%; in the assay on SW-620 colon, 64.6%; in the assay with MCF7 breast, 32%; with HCT-116 colon, 44.9%. In addition, the growth in the assay with KM12 colon was 49%.

As for `COc1cnc2c(c1)C(=O)c1c-2n(CCCN2CCOCC2)c(=O)c2cc(F)ccc12`, the growth in the assay with T-47D breast was -16% (active); with BT-549 breast, 13.3%; in the assay on MDA-MB-435 melanoma, -14.2% (active); in the assay with MCF7 breast, 1.93% (active); in the assay with HCT-116 colon, -77.1% (active); in the assay on HCC-2998 colon, 13.2%. Moreover, in the assay with KM12 colon, the growth is -14.4% (active).

In the case of `COc1cc(NC(=O)NCc2ccco2)ccc1-c1ccc(NC(=O)NCc2ccco2)cc1OC`, the growth was 40.9% in the assay on T-47D breast; 81.7% with BT-549 breast; 76.5% with MDA-MB-435 melanoma; 72.6% in the assay on SW-620 colon; 44.7% in the assay with MCF7 breast; 35.2% in the assay on HCT-116 colon. The growth with KM12 colon is 47.8%.

Take `CCC(C)C1NC(=O)C(CCNCS(=O)(=O)O)NC(=O)C(NC(=O)C(CCNCS(=O)(=O)O)NC(=O)C(NC(=O)C(CCNCS(=O)(=O)O)NC(=O)CCCCC(C)C)C(C)O)CCNC(=O)C(C(C)O)NC(=O)C(CCNCS(=O)(=O)O)NC(=O)C(CCNCS(=O)(=O)O)NC(=O)C(C(C)CC)NC1=O` (stereo not given): the growth is 49.2% in the assay with T-47D breast; 66.3% in the assay with BT-549 breast; -56.2% (active) in the assay with MDA-MB-435 melanoma; 18.7% in the assay with MCF7 breast; 31.7% in the assay with HCT-116 colon; 65.1% in the assay on HCC-2998 colon.

Consider `CC(C)OP(=O)(OC(C)C)c1ncc(-c2ccc(C(F)(F)F)cc2)c(NC2CCCCCC2)n1`, for which the growth is -13.8% [33.3 µM] (active) with T-47D breast; -95% [33.3 µM] (active) with BT-549 breast; -75.2% [33.3 µM] (active) in the assay on MDA-MB-435 melanoma; 0.217% [33.3 µM] (active) in the assay on MCF7 breast; -93.4% [33.3 µM] (active) in the assay with HCT-116 colon; -87.6% [33.3 µM] (active) with HCC-2998 colon. Moreover, in the assay on KM12 colon, the growth was -95.8% [33.3 µM] (active).

These data come from PubChem BioAssay (NCI).
